For experiment [1], the target named is Glutathione peroxidase 1 (Homo sapiens) (UniProt P07203). The experiment in a line: Primary qHTS Assay for Inhibitors of Recombinant Selenoprotein Glutathione Peroxidase 1 (GPX1) (AID 1845191). Further: nearly all actives have a fitted effect of over 65% in size. The method in brief: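 10 nM GPX1 + cpd, 30 min RT; start w/ 1 mM GSH, 0.5 mM cumene hydroperoxide, 0.5 mM NADPH, 100 nM GR, 0.01% BSA; buffer 50 mM Tris-HCl pH 7.5, 2 mM EDTA, 150 mM NaCl; Fl 340/450, 0 & 15 min.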

The target in experiment [2] is Phospholipid hydroperoxide glutathione peroxidase GPX4 (Homo sapiens) (UniProt P36969). Briefly: Primary qHTS Assay for Inhibitors of Recombinant Selenoprotein Glutathione Peroxidase 4 (GPX4) (AID 1845192). Further: nearly all actives have a fitted effect of over 65% in size. The method in brief:
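NADPH consumption, followed by fluorescence at 340/450 nm between 0 and 15 min, reports GPX4 activity via coupled glutathione reductase (100 nM). Enzyme 200 nM was pre-exposed to compound 30 min; 0.5 mM cumene hydroperoxide and 1 mM GSH served as substrates.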
(In qHTS, concentration-response curves come from the screen itself.)

Experiment [3] concerns the target Luciferin 4-monooxygenase (Photinus pyralis) (UniProt P08659). The experiment in a line: Primary firefly luciferase (FLuc) qHTS assay for identification of artifact compounds. (AID 1845220). Further: nearly all actives have a fitted effect of over 60% in size. In short, it runs like this:
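Compounds sat 15 min at room temperature with 10 uM luciferin and 10 uM ATP (pH 7.6 Tris acetate). Firefly luciferase (10 nM final) was then added, and luminescence was read 5 min later. Data normalized to no-enzyme and DMSO controls were Hill-fitted.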

The nature of experiment [4]: Primary fluorescence-based thiol-reactive (MSTI) qHTS assay for identification of artifact compounds. (AID 1845221). Further: nearly all actives have a fitted effect of over 65% in size. Further: potency means the concentration at half of the fitted maximal effect. The method in brief:
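Thiol-reactive compounds detected by quenching of 4 uM MSTI fluorescence (525/598 nm) after 1 h room-temperature dark incubation in PBS pH 7.4, 2% DMSO. qHTS titration; percent inhibition Hill-fitted against Acetyl-MSTI/MSTI controls.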

The test system of experiment [5] is Nanoluciferase (engineered Oplophorus gracilirostris luciferase). The experiment in a line: Primary Nanoluciferase (NLuc) qHTS assay for identification of artifact compounds. (AID 1845222). Further: series mostly up to about 54 µM. The method in brief: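 Luminescence from secreted NLuc (filtered, 1:55-diluted S16 cell medium) read 5 min after Nano-Glo substrate; compounds preincubated 15 min, RT. Hill fits of inhibition normalized to DMSO and no-enzyme.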

The nature of experiment [6]: Primary redox qHTS assay for identification of artifact compounds. (AID 1845223). In short, it runs like this: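 Amplex Red (25 uM) and HRP (250 mU/mL) in HBSS, with compounds for 15 min, then 250 uM DTT for 30 min, room temperature, dark. Fluorescence 525/598 nm read; normalized to DMSO and 10 uM DA3003; Hill fit.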

Records with an inconclusive call do not appear. Activity calls are given as the source filed them. The call rests on the fitted dose curve; in most records, active means well fitted curve in the direction sought with a large enough effect; inconclusive means small, poorly fitted or top-dose-only effect, or another doubt; inactive means no such curve, though single readings can be large; an effect the other way counts as inactive or inconclusive.

Sequence of Glutathione peroxidase 1 (Homo sapiens) (P07203 whole entry, looked up): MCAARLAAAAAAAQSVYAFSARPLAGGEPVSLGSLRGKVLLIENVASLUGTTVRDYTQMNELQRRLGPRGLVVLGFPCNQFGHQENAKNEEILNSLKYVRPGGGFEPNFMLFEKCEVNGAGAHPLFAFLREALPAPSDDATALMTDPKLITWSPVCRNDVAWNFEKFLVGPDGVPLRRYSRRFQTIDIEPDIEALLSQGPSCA
Sequence of Phospholipid hydroperoxide glutathione peroxidase GPX4 (Homo sapiens) (P36969 whole entry, looked up): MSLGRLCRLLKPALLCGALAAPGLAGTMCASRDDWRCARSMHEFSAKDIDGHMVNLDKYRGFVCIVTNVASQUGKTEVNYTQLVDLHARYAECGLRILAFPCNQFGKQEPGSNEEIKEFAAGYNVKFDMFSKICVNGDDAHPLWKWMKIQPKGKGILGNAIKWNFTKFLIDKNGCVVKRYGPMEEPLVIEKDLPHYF

With `CC1=C(C(=O)O)/C(=C\CO[C@@H]2O[C@H](CO)[C@@H](O)[C@H](O)[C@H]2O)C(OC(=O)/C=C/c2ccc(O)cc2)C1` (stereo not given in full), the Potency result in experiment [1], in experiment [2], in experiment [3], in experiment [5] and in experiment [6] was “inactive” in each case. In addition, the Potency in experiment [4] was 4.62 µM (active).

Take `Nc1ncnc2c1nc(N)n2[C@@H]1O[C@H](CO)[C@@H](O)[C@H]1O`: the Potency entry in experiment [1], in experiment [2], in experiment [3], in experiment [4], in experiment [5] and in experiment [6] was “inactive” throughout.

For `O=C(CN1C(=O)C2(CCCC2)NCC1c1cc(F)cc(F)c1)Nc1ccc2c(c1)CC1(C2)C(=O)Nc2ncccc21` (stereo not given), the Potency entry in experiment [1], in experiment [2], in experiment [3], in experiment [4], in experiment [5] and in experiment [6] was “inactive” throughout.

As to `C=C1C(=O)O[C@H]2[C@H]1CC/C(C)=C/CC[C@@]1(C)O[C@@H]21`, the Potency result in experiment [1], in experiment [2], in experiment [3], in experiment [4], in experiment [5] and in experiment [6] was “inactive” each time.

With `CCC(Nc1ncnc2nc[nH]c12)c1nc2cccc(F)c2c(=O)n1-c1ccccc1` (stereo not given), the Potency entry in experiment [1], in experiment [2], in experiment [3], in experiment [4], in experiment [5] and in experiment [6] was “inactive” in each case.

On to `COC(=O)C[C@H]1C(C)(C)[C@H](OC(C)=O)C2CC3=C4CC(=O)O[C@@H](c5ccoc5)[C@]4(C)CCC3[C@@]1(C)C2=O` (stereo not given in full), for which the Potency entry in experiment [1], in experiment [2], in experiment [3], in experiment [4], in experiment [5] and in experiment [6] was “inactive” throughout.

With `CC1(C)C2CC(OC3OC(COC4OCC(O)(CO)C4O)C(O)C(O)C3O)C1(C)CC2O` (stereo not given), the Potency result in experiment [1], in experiment [2], in experiment [3], in experiment [4], in experiment [5] and in experiment [6] was “inactive” in each case.

For the compound `CC(O)c1cc(C(=O)N[C@@H](C)Cn2ccc(-c3ccc(C#N)c(Cl)c3)n2)n[nH]1` (stereo not given in full), the Potency entry in experiment [1], in experiment [2], in experiment [3], in experiment [4], in experiment [5] and in experiment [6] was “inactive” throughout.

As for `N#C[C@@H]1C[C@H](F)CN1C(=O)CNC1[C@H]2CN(C(=O)c3ccc(F)cc3)C[C@@H]12` (stereo not given in full), the Potency entry in experiment [1], in experiment [2], in experiment [3], in experiment [4], in experiment [5] and in experiment [6] was “inactive” throughout.

Take `CC1OC2OC(=O)C3(C)CC4=C(CO)C5=C(CC(=O)C4(C)C(C1=O)C23)C(C)(C)OC(=O)C5` (stereo not given): the Potency result in experiment [1], in experiment [2], in experiment [3], in experiment [4], in experiment [5] and in experiment [6] was “inactive” each time.

`Cc1cc(Nc2cc(N3CCN(C)CC3)nc(/C=C/c3ccccc3)n2)n[nH]1`: the Potency result in experiment [1], in experiment [2], in experiment [3], in experiment [4], in experiment [5] and in experiment [6] was “inactive” throughout.

Turning to `C[C@@H]1C[C@@H]([C@@H](O)C(C)(C)O)O[C@H]2C[C@@]3(C)C(=C12)C[C@H](O)[C@H]1[C@@]2(C)CCC(=O)C(C)(C)C2CC[C@@]13C` (stereo not given in full), the Potency result in experiment [1], in experiment [2], in experiment [3], in experiment [4], in experiment [5] and in experiment [6] was “inactive” throughout.

With `CC1(C)CC(=O)C2=C(C1)NC(=S)NC2c1cccc(O)c1` (stereo not given), the Potency result in experiment [1], in experiment [2], in experiment [3], in experiment [4], in experiment [5] and in experiment [6] was “inactive” in each case.

As for `CC(=O)O[C@@H]1[C@@H](CO)O[C@@](CO)(O[C@H]2O[C@H](COC(=O)/C=C/c3ccccc3)[C@@H](O)[C@H](O)[C@H]2O)[C@H]1O`, the Potency entry in experiment [1], in experiment [2], in experiment [3], in experiment [5] and in experiment [6] was “inactive” throughout. For the same compound, the Potency in experiment [4] is 4.62 µM (active).

For `Cc1cc(Nc2ncc3cc(-c4c(Cl)cccc4Cl)c(=O)n(C)c3n2)ccc1F`, the Potency result in experiment [1], in experiment [2], in experiment [3], in experiment [4], in experiment [5] and in experiment [6] was “inactive” throughout.

`CC(=O)c1ccc(O[C@@H]2O[C@H](CO)[C@@H](O)[C@H](O)[C@H]2O)cc1`: the Potency result in experiment [1], in experiment [2], in experiment [3], in experiment [4], in experiment [5] and in experiment [6] was “inactive” each time.

For `CC1=CC(=O)C2(OC3OC(C)C(O)C(OC(=O)/C=C/c4ccccc4)C3O)C=COC(OC3OC(CO)C(O)C(O)C3O)C12` (stereo not given), the Potency entry in experiment [1], in experiment [2], in experiment [3], in experiment [5] and in experiment [6] was “inactive” throughout. Further, the Potency in experiment [4] was 1.41 µM (active).

For the compound `CC(=O)NC1=NN(C(C)=O)C(C)(c2ccccc2)S1` (stereo not given), the Potency entry in experiment [1], in experiment [2], in experiment [3], in experiment [4], in experiment [5] and in experiment [6] was “inactive” each time.

`COc1c2c(cc3c1-c1c(cc4c(c1OC)OCO4)CC(C)C(C)C3)OCO2` (stereo not given): the Potency entry in experiment [1], in experiment [2], in experiment [3], in experiment [4], in experiment [5] and in experiment [6] was “inactive” throughout.

For `CCOc1cc(C(=O)N2CCC(N3CCN(C)CC3)CC2)ccc1Nc1ncc2c(n1)N(C1CCCC1)c1ccccc1C(=O)N2C`, the Potency result in experiment [1], in experiment [2], in experiment [3], in experiment [4], in experiment [5] and in experiment [6] was “inactive” throughout.

These data come from PubChem BioAssay (NCATS).
